Shown are actives, neighbours in structure and some others; about 1.8% of the full set was active somewhere.
TrxR1 inh – qHTS Assay for Inhibitors of Mammalian Selenoprotein Thioredoxin Reductase 1 (TrxR1): qHTS; Thioredoxin reductase 1, cytoplasmic (Rattus norvegicus), O89049; recombinant rTrxR1, NADPH fluorescence consumption, selenite substrate; Potency, µM (series often up to 114 µM), for the others: at the highest dose activity change, negative = inhibition, usual class: inhibitors; 1% of 390,000 active; AID 588453, 2011; further: nearly all actives have a fitted effect of over 65% in size
Target sequence (O89049 whole entry, looked up): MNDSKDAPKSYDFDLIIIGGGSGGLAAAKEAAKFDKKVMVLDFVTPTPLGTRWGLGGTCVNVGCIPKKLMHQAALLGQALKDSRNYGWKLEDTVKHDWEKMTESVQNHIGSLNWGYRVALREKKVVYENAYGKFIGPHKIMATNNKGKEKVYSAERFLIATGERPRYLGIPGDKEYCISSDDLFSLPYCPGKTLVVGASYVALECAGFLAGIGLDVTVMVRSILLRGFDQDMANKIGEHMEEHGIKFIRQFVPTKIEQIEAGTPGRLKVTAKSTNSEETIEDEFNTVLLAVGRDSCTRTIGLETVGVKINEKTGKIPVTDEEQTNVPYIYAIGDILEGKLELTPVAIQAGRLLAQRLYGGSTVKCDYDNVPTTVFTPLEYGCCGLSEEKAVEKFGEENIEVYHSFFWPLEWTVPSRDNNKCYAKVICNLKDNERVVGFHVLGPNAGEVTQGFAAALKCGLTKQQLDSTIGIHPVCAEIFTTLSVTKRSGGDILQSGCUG
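Rat TrxR1 (90 nM in the dispensed reagent) was pre-reduced with 400 uM NADPH for 5 min at room temperature, then incubated with compound for 15 min. After 400 uM selenite was added, NADPH fluorescence (Ex 340/Em 450 nm) was followed for 8 min.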
KAT2A inh – qHTS Assay for Inhibitors of GCN5L2. Histone acetyltransferase KAT2A (Homo sapiens), Q92830. GCN5L2 HAT assay, ThioGlo1 CoA-SH fluorescence. Potency, µM (highest dose often 58.9 µM), for inactives: top-dose activity change, negative = inhibition, most hits filed as inhibitors. 0.21% of 390,000 active
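Enzyme at 20nM final was mixed with library compounds for 15 min at room temperature. Peptide H3(1-25) at 75uM, acetyl-CoA at 70uM and ThioGlo1 at 50uM were then added. Plates were read immediately and after 20 min (Ex340nm/Em540nm).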
VDR inh – Inhibitors of the vitamin D receptor (VDR): qHTS; VDR-SRC2-3 peptide fluorescence polarization, 2 h; Potency, µM, for inactives: max response, negative = inhibition, most hits filed as inhibitors; AID 504847, 2011; 0.93% of 400,000 active
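After 23 nl compound addition and a short centrifugation, plates sat for 2 hours at ambient temperature; polarization of fluorescence then indicated loss of VDR binding to peptide SRC2-3.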
TrxR1 substrate – qHTS Assay for Substrates of Mammalian Selenoprotein Thioredoxin Reductase 1 (TrxR1): qHTS; 0.01% of 390,000 active; Potency, µM (series often up to 114 µM), for the others: at the top dose activity change, negative = substrate turnover; purified TrxR1 substrate turnover, NADPH consumption readout; Thioredoxin reductase 1, cytoplasmic (Rattus norvegicus), O89049; further: nearly all actives have a fitted effect of over 50% in size
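Rat TrxR1, dispensed at 90 nM, was prereduced with 400 uM NADPH (final) for 5 min at ~22 deg C, then incubated with compound 15 min before 400 uM selenite. A first-read NADPH fluorescence drop versus no-compound background flagged substrates.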
Numbers without * were called inactive; ? = inconclusive; · = no result given; [ ] = remark or other dose. The call rests on the fitted dose curve; in most records, active means well fitted curve in the direction sought with a large enough effect; inconclusive means small, poorly fitted or top-dose-only effect, or another doubt; inactive means no such curve, though single readings can be large; an effect the other way counts as inactive or inconclusive. On the % scale 0 is the no-effect control and ±100 the full control effect; potency means the concentration at half of the fitted maximal effect.

SMILES | TrxR1 inh | KAT2A inh | VDR inh | TrxR1 substrate
NC(=O)CN1C(=O)/C(=c2\sc3nc(=O)c(Cc4ccccc4)nn3c2=O)c2ccccc21 | 18µM* | -15% | ? | 3%
CC(=O)OC1CC2C(C)(C)C(O)C=C[C@@]2(C)C2CC[C@@]3(C)C(c4ccoc4)OC(=O)C4OC43[C@]12C (some centres not stated) | · | -3% | ? | ·
COC(=O)c1ccc(NC(=O)COC(=O)CSc2nc(C)cc(C)n2)cc1 | 11% | 0.71µM* | 0% | 10%
NC(CS)C(=O)O (configuration not stated) | 43% | 11% | 45µM* | 5%
O=C(O)/C=C/C(=O)NNC(=O)c1cc(-c2ccccc2)n[nH]1 | 6.3µM* | -15% | ? | 10%
Cc1ccc(-n2c(-c3ccccc3)c[nH]c2=S)cc1 | -10%[57.1 µM] | -10% | ? | 11%[57.1 µM]
NC(=O)NC(=O)COC(=O)/C=C/c1cccc(Br)c1 | 23% | -4% | -15% | 5%
O=C(CCl)Nc1ccc(S(=O)(=O)NC2=NCCCCC2)cc1 | -48%[57.1 µM] | 2% | -8% | -5%[11.4 µM]
Cc1cc(C)n2c(=O)c3ccc(Cl)cc3nc2c1C#N | 24%[57.1 µM] | -2% | -11% | 4%[57.1 µM]
CC(C)Oc1ccc(C(=O)CCN2CCOCC2)cc1 | 3.5µM* | · | 45µM* | 5%
NC(=O)N/N=C/c1c(F)c(F)c(F)c(F)c1F | 29%[57.1 µM] | 1% | 25µM* | -2%[57.1 µM]
CC(O)(c1ccccc1)[N+]1(CC(=O)c2ccccc2)C=CC=C1 (configuration not stated) | 7% | · | · | -4%
Nc1cc(N2CCCCC2)nc(N)[n+]1OS(=O)(=O)[O-] | · | 19% | -1% | ·
CCOc1ccc(Br)cc1C1C(C(=O)OC)=C(C)NC2=C1C(=O)c1ccccc12 (configuration not stated) | 18% | -13% | -7% | 1%
CC1=C(C(=O)OCc2ccccc2)N2C(=O)[C@@H](NC(=O)OCc3ccccc3)[C@H]2SC1 | 2% | · | · | 3%
Cc1ccc(CN2[C@H]3CCCC[C@@H]3OCCS2(=O)=O)cc1 | 18% | · | · | 2%
CCC(Sc1nnc2c(n1)[nH]c1ccccc12)C(=O)Nc1ccccc1OC (configuration not stated) | 12% | -13% | 9% | 0%
CCN(CC)c1ccc(C=Nc2cc(C)cc(C)c2)c(O)c1 | -8% | -5% | -29% | -16%
Cc1ccc(/C=C2\SC(=S)N(C(Cc3ccccc3)C(=O)O)C2=O)cc1 (configuration not stated) | -15% | 12% | 50µM* | -14%
CC(C)n1c(=S)[nH]c2scc(-c3cccs3)c2c1=O | ? | 18µM* | 8% | -8%
Cc1ccc2nc(-c3ccc(C)o3)c(Nc3ccccc3)n2c1 | 18µM* | · | ? | 24%
COC(=O)c1cc2oc3ccccc3c2n1CC(=O)Nc1cc(OC)cc(OC)c1 | 22% | 1% | -1% | 19%
Cn1cnc([N+](=O)[O-])c1Oc1ccccc1 | 45µM* | -2% | 0% | 0%
CCC(=O)OCCNc1cc(SCCC(=O)OC)c2nonc2c1[N+](=O)[O-] | 8.9µM* | -1% | ? | -17%
Cc1ccc(C)c(N2CCN(C(=O)CN3CCSc4ccc(S(=O)(=O)N(C)C)cc43)CC2)c1 | 22%[57.1 µM] | ? | 26% | 0%[57.1 µM]
SMILES | TrxR1 inh | KAT2A inh | VDR inh | TrxR1 substrate
COc1ccc(-c2c(C#Cc3ccsc3)c3cc(-c4ccc5[nH]ccc5c4)ccc3n2C)cc1 | 18%[57.1 µM] | -2% | -5% | 21%[57.1 µM]
CCCN(C)CCCOc1cc2nc(N3CCCN(C)CC3)nc(NC3CCN(C)CC3)c2cc1OC | -25% | · | · | 74%
S=C(NCCCc1cnc[nH]1)NCCCN(Cc1ccc(Cl)cc1)c1ncc(Br)cn1 | -8% | · | -18% | -8%
CCOc1ccccc1NC(=O)c1cc(-c2ccncc2)nc2c(Cl)cccc12 | 1%[57.1 µM] | 13% | 14% | 5%[57.1 µM]
Cc1c(C(=O)c2no[n+]([O-])c2C(=O)c2cnn(C)c2C)cnn1C | 1.3µM* | 1% | ? | -5%
CCCCCCN(C(=O)CCl)c1ccccc1 | 18µM* | 2% | ? | -3%
CN(C)c1ccc(C(=O)Oc2cc(O/N=[N+](\[O-])N(C)C)c([N+](=O)[O-])cc2[N+](=O)[O-])cc1 | -15% | · | · | -5%
COc1ccc2[nH]c(S(=O)Cc3ncc(C)c(OC)c3C)nc2n1 (configuration not stated) | · | ? | 45µM* | ·
CC(=O)n1cc(N(C(=O)CCl)c2ccc(C)cc2)c2ccccc21 | 2µM* | -3% | ? | -3%
Cc1cc(C(c2nnnn2Cc2ccccc2)N2CCOCC2)c(C)n1-c1ccc2c(c1)OCO2 (configuration not stated) | 7.9µM* | -6% | -7% | 7%
CC(O)(c1ccc(Cl)cc1)c1ccc(Cl)cc1 | · | 3% | -9% | ·
O=C(C[N+]1(CC(O)c2ccccc2)CCCCC1)c1ccccc1 (configuration not stated) | 21% | · | · | 6%
O=C(O)c1cc(O)c2c(c1)[C@H]([C@H]1c3cc(C(=O)O)cc(O)c3C(=O)c3c(O[C@@H]4O[C@H](CO)[C@@H](O)[C@H](O)[C@H]4O)cccc31)c1cccc(OC3O[C@H](CO)[C@@H](O)[C@H](O)[C@H]3O)c1C2=O (some centres not stated) | 79µM* | 0.71µM* | ? | -15%
COc1ccc2c(c1)[nH]c1c(Cl)ncnc12 | 10% | 2% | -12% | 8%
CCOC(=O)Cc1csc(NC(=O)NC2(C(F)(F)F)Oc3cc(Cl)c(Cl)cc3O2)n1 | ? | -2% | -5% | 12%[57.1 µM]
O=C(O)c1cc(N2N=C(C(F)(F)F)/C(=C/C=C/c3ccco3)C2=O)ccc1Cl | ? | 7.9µM* | ? | -4%
COc1ccc(C(=O)CN2CCN(c3ccc(F)cc3)CC2)cc1OC | 20µM* | ? | 1% | 2%
O=C(c1ccc(F)cc1)C(CN1CCOCC1)c1ccccc1 (configuration not stated) | 56µM* | -4% | 50µM* | -10%
CC1CC(C)CN(C(=O)c2ccc(-c3ccc([N+](=O)[O-])cc3)o2)C1 (configuration not stated) | 18µM* | -24% | ? | -1%
CC1=C(C)CS(=O)N(c2ccc(S(N)(=O)=O)cc2)C1 (configuration not stated) | -8% | -5% | 7.9µM* | -4%
CCCCN(CC)Cc1ccc(CNS(=O)(=O)c2cc3c(cc2Cl)NC(=O)CO3)o1 | 8%[57.1 µM] | -5% | 1% | -2%[57.1 µM]
COc1ccc(C(=O)NCCSc2ccccc2)cc1OC | -2%[57.1 µM] | -1% | 35µM* | 3%[57.1 µM]
O=c1c2c([N+](=O)[O-])cc([N+](=O)[O-])cc2sn1-c1ccc(Br)cc1 | -28% | 7.1µM* | 25µM* | -19%
COc1cccc(C(c2c(O)cc(C)n(Cc3ccco3)c2=O)N2CCC(C)CC2)c1 (configuration not stated) | -13%[57.1 µM] | -4% | 12% | 1%[57.1 µM]
COC(=O)CSc1nc2c(c(-c3ccc(O)cc3)c1C#N)CCCC2 | 5%[57.1 µM] | -2% | -2% | 3%[57.1 µM]
SMILES | TrxR1 inh | KAT2A inh | VDR inh | TrxR1 substrate
Nc1ccc(Sc2ccc([N+](=O)[O-])cc2)cc1 | 20%[57.1 µM] | -14% | 3% | -2%
Cc1ccc2[nH]c(=O)c(CN(CCO)Cc3nnnn3Cc3ccccc3)cc2c1 | 3% | · | -18% | -1%
O=C(COC(=O)c1ccco1)NCc1ccc(Cl)cc1Cl | 79µM* | -1% | 2% | -1%
CNc1oc(-c2ccccc2)nc1C#N | ? | -12% | 4% | 416%
CCN(CC)S(=O)(=O)c1ccc(OC)c(NC(=O)/C=C/c2ccco2)c1 | 18µM* | -25% | -29% | -4%
CC[C@H](C)[C@H](NC(=O)[C@H](CO)NC(=O)[C@H](CC(C)C)NC(=O)[C@H](CO)NC(=O)[C@@H]1CCCN1C(=O)[C@H](CC(N)=O)NC(=O)[C@@H](N)CC(=O)O)C(=O)N[C@@H](CC(=O)O)C(=O)N[C@@H](CC(C)C)C(=O)N[C@H](C(=O)N[C@@H](Cc1ccccc1)C(=O)N[C@@H](Cc1cnc[nH]1)C(=O)N[C@@H](CC(C)C)C(=O)N[C@@H](CC(C)C)C(=O)N[C@@H](CCCNC(=N)N)C(=O)N[C@H](C(=O)N[C@@H](CC(C)C)C(=O)N[C@@H](CC(C)C)C(=O)N[C@@H](CCC(=O)O)C(=O)N[C@@H](CC(C)C)C(=O)N[C@@H](C)C(=O)N[C@@H](CCCNC(=N)N)C(=O)N[C@H](C(=O)N[C@@H](CCC(N)=O)C(=O)N[C@@H](CO)C(=O)N[C@@H](CCC(N)=O)C(=O)N[C@@H](CCCNC(=N)N)C(=O)N[C@@H](CCC(=O)O)C(=O)N[C@@H](CCCNC(=N)N)C(=O)N[C@@H](C)C(=O)N[C@@H](CCC(=O)O)C(=O)N[C@@H](CCC(N)=O)C(=O)N[C@@H](CC(N)=O)C(=O)N[C@@H](CCCNC(=N)N)C(=O)N[C@H](C(=O)N[C@H](C(=O)N[C@@H](Cc1ccccc1)C(=O)N[C@@H](CC(=O)O)C(=O)N[C@@H](CO)C(=O)N[C@H](C(N)=O)C(C)C)[C@@H](C)CC)[C@@H](C)CC)[C@@H](C)O)[C@@H](C)O)[C@@H](C)O | · | -9% | -2% | ·
O=C(NCc1ccccc1Cl)c1ccc2c(c1)N(Cc1ccccc1)CCS2 | 58% | -6% | -15% | 64%
